Results: PubChem BioAssay AID1117359 (Southern Research Institute, 2015)
Hit rate of the full screen: of about 1,500 compounds, about 460 (31%) were called active. The list is a sample of the results. Potency and affinity values are given separately. Unmarked numbers belong to inactive results.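 The calls were made as follows: active = viability at or below 80% at any tested concentration, marking the compound as toxic; inactive = the rest.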

Test: viability loss in THP-1 monocytes – THP-1 cells, cytotoxicity control for Vif-APOBEC3G degradation inhibitor project, dose response (AID 1117359)
Conditions: THP-1 viability, CellTiter-Glo luminescence, 72 h; series mostly up to 40 µM; viability: at the top concentration

| SMILES | viability [%] |
| --- | --- |
| O=c1oc2c(O)c(O)cc3c(=O)oc4c(O)c(O)cc1c4c23 | 81.6 |
| CN(Cc1ccccc1)C(=O)C1CCCN1S(=O)(=O)c1ccc2c(c1)n(C)c(=O)c(=O)n2C (stereo not given) | 104 |
| CC1(C)Cc2nc3sc(C(=O)O)c(N)c3cc2CS1 | 85.6 |
| O=c1cc2oc3cc(O)c(O)cc3c(-c3ccccc3O)c-2cc1O | 84.8 |
| COCCn1c(SCC(=O)Nc2cc(C)on2)nc2cc(Cl)ccc2c1=O | 95.7 |
| CCCCS(=O)(=O)N1CCCC(C(=O)N2CCOCC2)C1 (stereo not given) | 91.6 |
| COc1ccc(NS(=O)(=O)c2cccc(C(=O)NNC(=O)c3cccn3C)c2)cc1 | 96.1 |
| COc1ccc(S(=O)(=O)NNC(=O)c2sccc2-n2cccc2)cc1 | 93.2 |
| Cc1ccc(C(=O)O)cc1-c1ccc(/C=C2/NC(=O)N(c3ccccc3)C2=O)o1 | 104 |
| COC(=O)C1C(O)=C(C=Nc2ccc(N)cc2)C(=O)CC1(C)C (stereo not given) | 86.8 |
| COc1ccc(/C(O)=C2/C(=O)C(=O)N(c3ccccn3)C2c2ccc(F)cc2)cc1 (stereo not given) | 88.5 |
| COC(=O)C1=C(O)/C(=C/c2cccc(OC)c2O)N=C1C | 119 |
| Cc1cc(O)c(C(C)C)cc1N=Cc1ccc([N+](=O)[O-])cc1 | 86 |
| O=[N+]([O-])/C(C(Cl)=C(Cl)Cl)=C(/NC1CC1)Sc1ccccc1 | 80.3 |
| CN1OC[C@@H]2CN(C(=O)C(C)(C)C)[C@H](c3cccc(Oc4ccccc4)c3)C[C@@H]21 | 81.6 |
| COc1ccc(C2CC(=O)Oc3cc(OC)ccc32)cc1 (stereo not given) | 97 |
| Cc1ccc(C(=O)C2=C(O)C(=O)N(c3ncccn3)C2c2ccc(F)cc2)o1 (stereo not given) | 98.4 |
| O=C(O)/C=C/c1ccc(S(=O)(=O)N2CCN(CCN3C(=O)C4C5C=CC(C5)C4C3=O)CC2)cc1 (stereo not given) | 105 |
| O=S(=O)(O)c1cccc2c(N=Nc3ccc(O)c4ncccc34)cccc12 | 112 |
| O=[N+]([O-])c1cc2ccccc2c(O)c1O | 105 |
| CN(CC(=O)Nc1ccccc1Cl)C(=O)Cn1cc(C(F)(F)F)cc(Cl)c1=O | 98.7 |
| Cc1[nH]c(=O)nc(NN=Cc2ccc(Cl)cc2)c1C(=O)Nc1ccc(Cl)cc1 | 94.2 |

| SMILES | viability [%] |
| --- | --- |
| CC(=C/C(=O)O)/C=C/c1ccc(Cl)o1 | 104 |
| COc1ccccc1C(=O)Nc1ccc(-c2nnc(SCC(=O)O)n2C)cc1 | 96.2 |
| O=C(CSc1nnc(-c2ccco2)c(-c2ccco2)n1)Nc1ccccc1 | 80.2 |
| O=[N+]([O-])c1ccc(-c2c[nH]c(=S)[nH]2)cc1 | 103 |
| CCOc1ccc(/C=C2\NC(=S)NC2=O)cc1 | 96.2 |
| COc1ccc(-c2cc(-c3ccco3)[nH]c(=O)c2C#N)cc1 | 101 |
| CC1CCC/C(=C\Nc2ccc(C(=O)O)c(O)c2)C1=O (stereo not given) | 107 |
| CCNC(=O)COC(=O)c1cc(-c2ccco2)nc2ccccc12 | 96.2 |
| CN(C)[C@@H]1C(=O)C(C(=O)NCN2CCCC2)=C(O)[C@@]2(O)C(=O)C3=C(O)c4c(O)cccc4[C@@](C)(O)C3CC12 (stereo not given in full) | 88.8 |
| Cc1cc(/C=C2\SC(=S)NC2=O)c(C)n1C | 83.5 |
| COC(=O)Cc1ccc(NC(=S)NNC(=O)C2CC2)cc1 | 94.8 |
| O=c1[nH][nH]c(=O)c2nc(Nc3ccccc3)ncc12 | 93.8 |
| CCN(CC)c1ccc(C=Nc2ccc(N(C)C)cc2)c(O)c1 | 92.7 |
| Cc1ccccc1NC(=O)Cc1nc(COC(=O)Cc2ccccc2F)cs1 | 110 |
| CN(C)c1ccc(/C=C/C#N)cc1 | 84.6 |
| CCCc1cc(=O)[nH]c(SCC(=O)c2c(C)[nH]c3ccccc23)n1 | 116 |
| COc1ccc(NC(=O)CSc2nc3c(cc2C#N)CN(C)CC3)cc1 | 81.2 |
| COc1ccc(NC(=O)CCCSc2ccccc2)cc1 | 110 |
| COc1ccc(NC2=NC(C)(CO)CS2)cc1 (stereo not given) | 105 |
| CCOC(=O)/C(=C\c1ccccc1)NC(=O)c1ccccc1 | 101 |
| Cc1ccc(C2C(C#N)=C(N)Oc3c2oc(CO)cc3=O)o1 (stereo not given) | 98.5 |
| COc1ccc2cc(C3C(C#N)=C(N)OC(C)=C3C(C)=O)c(Cl)nc2c1 (stereo not given) | 96.4 |

| SMILES | viability [%] |
| --- | --- |
| NS(=O)(=O)c1ccc(CCNC2CC(=O)N(Cc3ccccc3)C2=O)cc1 (stereo not given) | 101 |
| CN(Cc1cn(C)nc1-c1cccc(Cl)c1)Cc1nccn1C | 97 |
| Nc1ccc(N2CCN(CCCCN3C(=O)C4CCCN4C3=O)CC2)cc1 (stereo not given) | 87.8 |
| Nc1cc(C(=O)O)ccc1N1CCCCC1 | 83.3 |
| O=C(CN1C(=O)NC(c2ccc(F)cc2)C1=O)Nc1ccc2c(c1)OCCO2 (stereo not given) | 103 |
| COc1cccc(NC(=O)N2CCN(c3nnnn3-c3ccccc3)CC2)c1 | 86.7 |
| O=C(Cn1c(=O)oc2ccccc21)N1CCN(S(=O)(=O)c2ccccc2)CC1 | 98.3 |
| CC(C)(C)c1ccc(NC(=S)NCc2cccnc2)cc1 | 103 |
| O=S(=O)(c1ccc(OCC(O)CN2CCC(Cc3ccccc3)CC2)cc1)N1CCOCC1 (stereo not given) | 91.8 |
| N/C(=N\OC(=O)COc1ccc([N+](=O)[O-])cc1)c1cccnc1 | 109 |
| C/C(=N\NC(=O)c1cnccn1)c1ccc([N+](=O)[O-])cc1 | 107 |
| O=C1CC(Nc2ccc(N3CCOCC3)cc2)C(=O)N1Cc1ccccc1 (stereo not given) | 111 |
| Cc1cc(SCC2=NNC(=O)C2)c(Cl)cc1Cl | 104 |
| CC(C)Cc1nc2oc3c(NCC(C)O)ncnc3c2c2c1CCCC2 (stereo not given) | 85.5 |
| CCCCc1nc2sc3c(=O)[nH]cnc3c2c2c1CCCC2 | 105 |
| CCCCc1cc(C(=O)Cc2ccccn2)c(O)cc1O | 90.9 |
| COc1ccc(C(=O)OCC(=O)c2c(N)n(C)c(=O)n(C)c2=O)cc1OC | 87.8 |
| NC(=O)C1Cc2ccccc2CN1C(=O)c1nn(Cc2ccccc2)c(=O)c2ccccc12 (stereo not given) | 97.3 |
| Cc1cccc2nc(C(=O)Nc3cccc(C(=O)NC4CC4)c3)cn12 | 96.1 |
| Cc1onc(-c2ccccc2)c1CNC(=O)C1COc2ccccc2O1 (stereo not given) | 81 |
| O=C(O)Cc1ccc(N=Nc2c(O)c(C(=O)O)cc3ccccc23)cc1 | 120 |
| Nc1cccc2cc(S(=O)(=O)O)ccc12 | 104 |

| SMILES | viability [%] |
| --- | --- |
| O=C1CC(N2CCOCC2)C(=O)N1c1ccc(Cl)cc1 (stereo not given) | 95.9 |
| O=C(O)c1ccc2c(c1)C1C=CCC1C(c1ccncc1)N2 (stereo not given) | 95.9 |
| S=C1NC2(CCCCCC2)N=C1c1ccccc1 | 124 |
| CC(NC(=O)c1ccco1)C1CCCO1 (stereo not given) | 106 |
| S=c1[nH]nc(Cn2nnc3ccccc32)n1-c1ccccc1 | 96.5 |
| COc1cc(/C=C(\CC(=O)O)c2nc3ccccc3s2)cc(OC)c1O | 81.9 |
| C/C=C/c1ccc(OCC(=O)N2CCc3cc(OC)c(OC)cc3C2)c(OC)c1 | 87.1 |
| COc1cc(/C=N/NC(=O)c2ccc(NS(=O)(=O)c3cccs3)cc2)cc(OC)c1O | 93.2 |
| COc1ccccc1/C=C/C=C1N=C(/C=C/c2ccc(Cl)cc2)OC/1=O | 87.7 |
| CCc1ccccc1NC(=O)N1CCc2ccccc21 | 88.4 |
| CCN1CNC(=S)N(CCc2ccccc2)C1 | 102 |
| Cc1cc(C)n2nc(C(=O)OCC(=O)N(C)CC(=O)Nc3ccc(F)cc3)nc2n1 | 84.1 |
| CCN1CCN(C(=O)CN(C)S(=O)(=O)c2ccc(OC)c(C)c2)CC1 | 87.7 |
| CCOC(=O)CNC(=O)Cn1cnc2c(nnn2-c2ccc(F)cc2)c1=O | 97.2 |
| COC/C=C/C1=CC2=CC(=O)C(C)(OC(=O)C3CCCC3)C(=O)C2=CO1 (stereo not given) | 100 |
| Clc1ccccc1N=Nc1ccccn1 | 89.9 |
| COc1cc(OC)c2c(c1O)OC(c1ccccc1)CC2=O (stereo not given) | 105 |
| CCOC(=O)C1CCCC12Nc1cccc3cccc(c13)N2 (stereo not given) | 84.6 |
| Cc1noc(C)c1COc1ccc(C(=O)OCC(=O)N2c3ccccc3NC(=O)C2(C)C)cc1 | 102 |
| CCOc1ccc(NC(=O)C2CCCN(S(=O)(=O)c3c(C)nn(C)c3C)C2)cc1 (stereo not given) | 93 |
| CC(=O)c1sc(C(=O)O)c(-c2ccco2)c1-c1ccco1 | 115 |
| Cc1cc(CN2C(=O)c3ccccc3C2=O)cc(N2CCOCC2)c1 | 84 |

| SMILES | viability [%] |
| --- | --- |
| O=C(CCN1C(=O)c2ccccc2C1=O)NCc1ccco1 | 108 |
| CCCC(=O)C1=C(N(C)c2ccccc2)CC(C)(C)CC1=O | 99.3 |
| O=C(Nc1cccnc1)c1sc(Nc2ccccc2F)nc1-c1ccccc1 | 89 |
| O=C(COc1ccccc1Cl)c1ccc[nH]1 | 94.5 |
| C/C(=N\n1c(C)nc2ccccc2c1=O)c1ccc(C)o1 | 108 |
| O=C(O)C(Cc1ccccc1)N1C(=O)/C(=C/C=C/c2ccco2)SC1=S (stereo not given) | 106 |
| O=C(O)c1cc(N2N=C(C(F)(F)F)/C(=C/C=C/c3ccco3)C2=O)ccc1Cl | 99.9 |
| COC(=O)C1=C(C)N(Cc2ccccc2)C(=O)/C1=C\c1ccco1 | 90.4 |
| COc1ccc(N=C2NC(=O)/C(=C\C=C\c3ccco3)S2)cc1 | 101 |
| O=C1/C(=C\c2ccco2)NC(=S)N1c1ccccc1 | 91.4 |
| O=C1NN(c2cccc(Br)c2)C(=O)/C1=C\c1ccccc1 | 93.1 |
| O=C(Nc1ccc(Cl)cc1)Nc1ccc(N2CCC(C(F)(F)F)CC2)nc1 | 97.4 |
| CC1CC(C)CN(C(=O)CSCC(=O)O)C1 (stereo not given) | 96.8 |
| Cn1c(C(=O)N[C@@H](C(=O)O)c2ccccc2)cc2cc(Cl)ccc21 | 98.7 |
| C#Cc1ccc([C@H]2C=C(C(=O)N3CCOCC3)O[C@@H](OCc3ccc(CO)cc3)C2)cc1 | 98.9 |
| Cc1cc(=O)n2nc(N3CCCC(C(=O)NC4CCC(C)CC4)C3)sc2n1 (stereo not given) | 91.6 |
| O=C(O)Cc1cccc(=O)c(O)c1C(=O)O | 92.9 |
| COc1cc(NC(=O)c2noc3c2CCC3)c(OC)cc1Cl | 85.2 |
| CCOC(=O)C(=O)NCc1ccc(/C=C2/N=C(C)C(C(=O)OCC)=C2O)o1 | 101 |
| CN(C)c1nc(OCCNC(=O)COc2ccc(Cl)cc2Cl)nc(N2CCOCC2)n1 | 95.2 |
| CC(=O)c1ccc(-c2nnc(CCC(=O)N(C)Cc3c(C)nc4ccccn34)o2)s1 | 104 |
| CC(=O)Nc1nnc(-c2c(-c3c(Cl)cccc3Cl)noc2C)o1 | 95.8 |
